According to the supplement of paper PMC7695840:
Counter-ions that a name gives are not always drawn.

Key:
[1] = tested on: Staphylococcus aureus MW2 delta-mecA (mecA-); assay: normalized GFP fluorescence (growth of mecA- strain) (fraction of control range); higher = more growth of mecA- strain; details: compound concentration: 150 uM; cefoxitin: subinhibitory; fluorescent label: GFP
Outline: (§1)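 Single-replicate 1536-well plates carried 150 μM compound (1.5% DMSO), onto which 5 µL/well of a 1:1 mix of pre-induced S. aureus MW2 cells was dispensed: gene-carrying cells tagged with DsRed and deletion cells tagged with GFP, in LB with a subinhibitory antibiotic dose set daily. Incubation ran 20 h at 37 °C, 90% humidity, unshaken, followed by DsRed (540/590) and GFP (485/520) reads. Per-plate scaling of each channel used single-strain control medians, and plates with high untreated ratios and rows with DsRed/GFP >10 were excluded.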

[2] = tested on: Staphylococcus aureus MW2 (mecA+); assay: normalized DsRed fluorescence (growth of mecA+ strain) (fraction of control range); higher = more growth of mecA+ strain; details: compound concentration: 150 uM; cefoxitin: subinhibitory; fluorescent label: DsRed
Outline: as §1

Row | SMILES | normalized GFP fluorescence [1] | normalized DsRed fluorescence [2]
1 | CN(C)CCc1c[nH]c2ccc(Cn3cncn3)cc12 | 0.425 | 0.751
2 | CCOC(=O)[C@H](CCc1ccccc1)N[C@@H](C)C(=O)N1CCC[C@H]1C(=O)O | 0.325 | 0.611
3 | OCC(S)CS (stereo not drawn) | 0.185 | 0.549
4 | CCN(C(=O)c1c(O)c2c(Cl)cccc2n(C)c1=O)c1ccccc1 | 0.0925 | 0.805
5 | C#CCN[C@@H]1CCc2ccccc21 | 0.911 | 0.693
6 | CCCSc1nc(N[C@@H]2C[C@H]2c2ccc(F)c(F)c2)c2nnn([C@@H]3C[C@H](OCCO)[C@@H](O)[C@H]3O)c2n1 [Ticagrelor] | -0.0296 | -0.0335
7 | CCCCCCNC(=O)n1cc(F)c(=O)[nH]c1=O [Carmofur] | 0.605 | 0.452
8 | CCN(CC)CCNC(=O)c1cc(S(C)(=O)=O)ccc1OC | 0.437 | 0.945
9 | CCN[C@H]1C[C@H](C)S(=O)(=O)c2sc(S(N)(=O)=O)cc21 [Dorzolamide HCL] | 0.422 | 0.697
10 | CCCNC(C)C(=O)Nc1c(C)csc1C(=O)OC (stereo not drawn) [Articaine HCl] | 0.567 | 0.672
11 | O=C(O)CCNC(=O)c1ccc(/N=N/c2ccc(O)c(C(=O)O)c2)cc1 | 0.565 | 0.891
12 | COc1ccc([C@@H]2Sc3ccccc3N(CCN(C)C)C(=O)[C@@H]2OC(C)=O)cc1 | 0.124 | 0.612
13 | CC(=O)OCC[N+](C)(C)C | 0.311 | 0.859
14 | COC(=O)[C@@H]1CC2=CC(=O)CC[C@]2(C)[C@@]23O[C@@H]2C[C@@]2(C)[C@@H](CC[C@@]24CCC(=O)O4)[C@H]13 [Eplerenone] | 0.583 | 0.645
15 | CCCCC1=NC2(CCCC2)C(=O)N1Cc1ccc(-c2ccccc2-c2nnn[nH]2)cc1 | 0.0654 | 0.337
16 | O=C1C(CC[S+]([O-])c2ccccc2)C(=O)N(c2ccccc2)N1c1ccccc1 (stereo not drawn) | 0.525 | 0.445
17 | c1ccc(CN(CC2=NCCN2)c2ccccc2)cc1 | 0.974 | 0.762
18 | CN1CCC(=C2c3ccccc3CC(=O)c3sccc32)CC1 [Ketotifen fumarate (Zaditor)] | 0.402 | 0.799
19 | NNc1nncc2ccccc12 | 0.383 | 0.694
20 | CNC(C)C1CCC(N)C(OC2C(N)CC(N)C(OC3OCC(C)(O)C(NC)C3O)C2O)O1 (stereo not drawn) | 0.397 | 0.522

Row | SMILES | normalized GFP fluorescence [1] | normalized DsRed fluorescence [2]
21 | CCc1cn([C@H]2C[C@H](O)[C@@H](CO)O2)c(=O)[nH]c1=O | 0.343 | 0.714
22 | Cc1cccc(Nc2ccccc2C(=O)O)c1C [Mefenamic Acid] | 0.0909 | 0.169
23 | CC(C)(S)[C@@H](N)C(=O)O | 0.302 | 1.21
24 | O=P(O)(O)C(O)(Cc1cccnc1)P(=O)(O)O [Risedronic acid (Actonel)] | 0.68 | 0.671
25 | C=CC[N+]1([C@H]2C[C@H]3[C@@H]4CC[C@H]5C[C@H](O)[C@@H](N6CCOCC6)C[C@]5(C)[C@H]4CC[C@]3(C)[C@H]2OC(C)=O)CCCC1 | 0.279 | 0.667
26 | Cc1ncc(CO)c(CO)c1O | 0.208 | 0.816
27 | Clc1ccc(CCC(Cn2ccnc2)Sc2c(Cl)cccc2Cl)cc1 (stereo not drawn) | -0.00294 | 0.01
28 | Cc1cc2c(s1)Nc1ccccc1N=C2N1CCN(C)CC1 | 0.695 | 0.803
29 | Cc1ccc(S(=O)(=O)NC(=O)NN2CCCCCC2)cc1 | 0.372 | 0.655
30 | CN(C)CC(c1ccc(O)cc1)C1(O)CCCCC1 (stereo not drawn) | 0.107 | 1.1
31 | O=C(O)C(=O)O.[NH-][C@@H]1CCCC[C@H]1[NH-].[Pt+2] | 0.253 | 1.17
32 | CCN(CC)CCOc1ccc2c(c1)C(=O)c1cc(OCCN(CC)CC)ccc1-2 | 0.282 | 0.512
33 | COc1ccc(CC(C)NCC(O)c2ccc(O)c(NC=O)c2)cc1 (stereo not drawn) [Formoterol hemifumarate] | 0.777 | 0.699
34 | CCN(CCO)CCCC(C)Nc1ccnc2cc(Cl)ccc12 (stereo not drawn) | 0.323 | 1.33
35 | O=C(O)COCCN1CCN([C@H](c2ccccc2)c2ccc(Cl)cc2)CC1 | 0.222 | 0.775
36 | CCOc1cc2ncc(C#N)c(Nc3ccc(OCc4ccccn4)c(Cl)c3)c2cc1NC(=O)/C=C/CN(C)C [Neratinib (HKI-272)] | 0.0386 | 0.921
37 | CO[C@H]1O[C@@H]2O[C@@]3(C)CC[C@H]4[C@H](C)CC[C@@H]([C@H]1C)[C@@]24OO3 | 0.327 | 1.13
38 | CNC[C@H](O)[C@@H](O)[C@H](O)[C@H](O)CO [Meglumine] | 0.21 | 0.823
39 | S=P(N1CC1)(N1CC1)N1CC1 | 0.213 | 0.86
